According to PubChem BioAssay (EPA / NIEHS):
Records with an inconclusive call do not appear. Active and inactive are the calls of the source. Rule for the calls: active = hit-call score of the fitted dose curve at least 0.9, where 1 is the maximum; inconclusive = response in the unintended direction; inactive = score below 0.9. Peptide text beside a SMILES is read from it.

Each compound was assayed against Glucocorticoid receptor (Homo sapiens) (UniProt P04150) (assay: ATG_GR_TRANS: Attagene TRANS-FACTORIAL HepG2 Assay for human Glucocorticoid Receptor (GR) (AID 2282978;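 note: activators score as hits since higher reporter transcript over DMSO is fitted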)). Conditions: HepG2 Attagene TRANS GR reporter, mRNA transcription.
Glucocorticoid receptor (Homo sapiens), sequence (P04150 whole entry, looked up): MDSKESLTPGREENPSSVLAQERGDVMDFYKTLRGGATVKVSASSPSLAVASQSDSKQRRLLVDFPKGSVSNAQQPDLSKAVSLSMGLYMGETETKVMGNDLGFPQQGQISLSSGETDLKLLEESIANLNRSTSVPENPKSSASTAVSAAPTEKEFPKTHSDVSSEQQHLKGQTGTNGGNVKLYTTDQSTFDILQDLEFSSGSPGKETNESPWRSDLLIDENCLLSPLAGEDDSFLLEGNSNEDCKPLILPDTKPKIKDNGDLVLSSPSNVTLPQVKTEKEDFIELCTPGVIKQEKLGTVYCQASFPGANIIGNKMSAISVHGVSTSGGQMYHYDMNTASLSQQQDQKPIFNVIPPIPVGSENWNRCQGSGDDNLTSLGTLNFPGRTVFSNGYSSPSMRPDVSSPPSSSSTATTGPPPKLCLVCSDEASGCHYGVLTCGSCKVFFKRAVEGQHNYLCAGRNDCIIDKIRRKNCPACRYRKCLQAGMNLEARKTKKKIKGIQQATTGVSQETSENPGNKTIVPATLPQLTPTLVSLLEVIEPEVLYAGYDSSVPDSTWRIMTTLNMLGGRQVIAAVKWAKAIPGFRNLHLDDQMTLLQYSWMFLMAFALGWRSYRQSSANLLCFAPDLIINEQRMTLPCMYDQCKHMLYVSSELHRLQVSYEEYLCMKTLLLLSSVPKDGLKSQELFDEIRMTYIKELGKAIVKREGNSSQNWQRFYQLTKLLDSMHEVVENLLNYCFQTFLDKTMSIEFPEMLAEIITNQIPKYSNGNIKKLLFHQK
Procedure: ATG_TRANS is a cell-based, multiplexed-readout assay that uses HepG2, a human liver cell line, with measurements taken at 24 hours after chemical dosing in a 24-well plate.ATG_GR_TRANS is one of 30 assay component(s) measured or calculated from the ATG_TRANS assay. It is designed to make measurements of mRNA induction, a form of inducible reporter, as detected with fluorescence intensity signals by Reverse transcription polymerase chain reaction (RT-PCR) and Capillary electrophoresis technology.Data from the assay component ATG_GR_TRANS was analyzed into 1 assay endpoint. This assay endpoint, ATG_GR_TRANS, was analyzed in the positive analysis fitting direction relative to DMSO as the negative control and baseline of activity. Using a type of inducible reporter, measures of mRNA for gain-of-signal activity can be used to understand the reporter gene at the transcription factor-level as they relate to the gene NR3C1. Furthermore, this assay endpoint can be referred to as a primary readout, because this assay has produced multiple assay endpoints where this one serves a reporter gene function. To generalize the intended target to other relatable targets, this assay endpoint is annotated to the nuclear receptor intended target family, where the subfamily is steroidal.
Human liver HepG2 cells are transiently transfected with multiple reporter transcription units (MRTUs) in 6-well plates using FuGene 6 reagent (Roche; 3 ml FuGene/1 mg DNA). The MRTU constructs are regulated by a cis-regulating element (promoter). […] A major difference between the CIS and TRANS system is that in CIS activities of endogenous TFs are measured, whereas the TRANS assay evaluates changes in activities of exogenous, chimeric NR-Gal4 proteins. […] At the end of 24 hour incubation, total RNA was isolated using TriZol reagent (Invitrogen). The isolated RNA is then reverse-transcribed using oligo(dT) primer and Mo-MLV reverse transcriptase (Invitrogen) with DNAse I (Ambion) treatment for 30 min. The one-tenth of the produced cDNA was amplified by PCR using Taq DNA polymerase (Invitrogen) and two reporter sequence-specific primers. The PCR products were fluorescently labeled by primer extension with 6-arboxyfluorescein (6-FAM) 5'-labeled reporter sequence-specific primer (2 min at 95 C, 20 s at 68 C and 10 min at 72 C) and these products were digested with 5U of HpaI (New England Biolabs) for 2h at 37 C. The fragments were purified using Qiaquick PCR columns (Qiagen), analyzed on an ABI 3130xL genetic analyzer (Applied Biosystems) with peak positions identified by using a set of X-rhodamine (ROX)-labeled MapMarker1000 molecular weight standards (BioVentures). The raw capillary electrophoresis data was processed using Attagraph software (Attagene).

| SMILES | outcome | AC50 |
| --- | --- | --- |
| COC(=O)CC(C)CCC=C(C)C (stereo not given) | inactive | – |
| O=C(C=Cc1ccccc1)OCCc1ccccc1 | inactive | – |
| CC1CC(=O)CC(C)(C)C1 (stereo not given) | inactive | – |
| CC(C)c1cc(C(C)C)cc(C(C)C)c1 | inactive | – |
| CCN1CCCC1=O | inactive | – |
| CCCC(CC)c1ccccc1 (stereo not given) | inactive | – |
| O=C(Nc1ccccc1)c1cc(Cl)ccc1O | inactive | – |
| O=C(Oc1ccccc1)c1ccccc1C(=O)Oc1ccccc1 | inactive | – |
| CC(C)(O)Cc1ccccc1 | inactive | – |
| CCC(C)c1ccccc1 (stereo not given) | inactive | – |
| N#CC1(N)CCCCC1 | inactive | – |
| CC(C)(C)NC(=O)[C@H]1CC[C@H]2[C@@H]3CC[C@H]4NC(=O)C=C[C@]4(C)[C@H]3CC[C@]12C | inactive | – |
| CCCCCCC=O | inactive | – |
| C=CCCCCCCCCO | inactive | – |
| C=Cc1ccc(OC(C)=O)cc1 | inactive | – |
| CC(C)=CCl | inactive | – |
| COC(OC)(C(=O)c1ccccc1)c1ccccc1 | inactive | – |
| CCOC(=O)/C=C\C(=O)OCC | inactive | – |
| Cc1c[nH]c(=O)[nH]c1=O | inactive | – |
| C=C(C)C1CC=C(C)C(OC(C)=O)C1 (stereo not given) | inactive | – |

| SMILES | outcome | AC50 |
| --- | --- | --- |
| CC(=O)OC1CCCCC1 | inactive | – |
| COc1cc(C)ccc1O | inactive | – |
| CC(CCC(=O)O)(c1ccc(O)cc1)c1ccc(O)cc1 | inactive | – |
| c1ccc2c(c1)[nH]c1ccccc12 | inactive | – |
| CCOC(=O)[C@H](O)[C@@H](O)C(=O)OCC | inactive | – |
| Clc1cc(Cl)c(Cl)c(Cl)c1Cl | inactive | – |
| CC12CCC(CC1)C(C)(C)O2 | inactive | – |
| C=C(C)C(=O)OCCOC(=O)C(=C)C | inactive | – |
| O=C(Cl)c1c(Cl)c(Cl)c(C(=O)Cl)c(Cl)c1Cl | inactive | – |
| CC1=CP(=O)(c2ccccc2)CC1 (stereo not given) | inactive | – |
| C=C[C@@]1(C)CC(=O)[C@]2(O)[C@@]3(C)[C@@H](O)CCC(C)(C)[C@@H]3[C@H](O)[C@H](OC(C)=O)[C@@]2(C)O1 | – | 42.5 µM (active) |
| Cc1ccc(S(=O)(=O)N=C=O)cc1 | inactive | – |
| O=C(O)CCCC(=O)O | inactive | – |
| C=CCNCC=C | inactive | – |
| CC(=O)CCC1=C(C)CCCC1(C)C | inactive | – |
| COC(=O)[C@H](Cc1ccccc1)NC(=O)[C@@H](N)CC(=O)O (H-Asp-Phe-OMe) | inactive | – |
| CCCCC(CC)COC(=O)/C=C/c1ccc(OC)cc1 (stereo not given) | inactive | – |
| C=C(C)C(=O)OCCCCCCCCCCCC | inactive | – |
| C=C(C)OC(C)=O | inactive | – |
| CO[Si](CCCS)(OC)OC | inactive | – |
